Reference: PubChem BioAssay (NCI)
Compounds without any hit were thinned out: in the full panel of roughly 83,000, 20% have a hit.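 Treatment: one concentration, 48 hours, 96-well format. Scoring: percent growth, with anything below 10 considered active.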 Activity calls are given as the source filed them.

Experiments:
Assay in all cases: NCI-60 one-dose screen, 48 h (100 = growth as untreated, 0 = no growth, -100 = all killed)
Settings in all cases: 10 µM unless noted
DU-145 prostate = test system: DU-145 prostate
K-562 leukemia = test system: K-562 leukemia
MALME-3M melanoma = test system: MALME-3M melanoma
MDA-MB-231 breast = test system: MDA-MB-231 breast
RXF 393 renal = test system: RXF 393 renal
SF-268 CNS = test system: SF-268 CNS
SF-295 CNS = test system: SF-295 CNS
SF-539 CNS = test system: SF-539 CNS
UACC-257 melanoma = test system: UACC-257 melanoma
M14 melanoma = test system: M14 melanoma
HCT-15 colon = test system: HCT-15 colon
HT29 colon = test system: HT29 colon
SNB-75 CNS = test system: SNB-75 CNS
SNB-19 CNS = test system: SNB-19 CNS
U251 CNS = test system: U251 CNS
PC-3 prostate = test system: PC-3 prostate
SK-MEL-5 melanoma = test system: SK-MEL-5 melanoma
UACC-62 melanoma = test system: UACC-62 melanoma
LOX IMVI melanoma = test system: LOX IMVI melanoma
SK-MEL-28 melanoma = test system: SK-MEL-28 melanoma

Measured: growth

CC(=O)C(C)Cc1cc2c(cc1C)C(C)(C)CCC2(C)C (stereo not given)
inactive: DU-145 prostate 107% | K-562 leukemia 105% | MALME-3M melanoma 99% | MDA-MB-231 breast 109% | RXF 393 renal 104% | SF-268 CNS 100% | SF-295 CNS 102% | SF-539 CNS 102% | UACC-257 melanoma 79.1% | M14 melanoma 88.1% | HCT-15 colon 96.7% | HT29 colon 93.3% | SNB-75 CNS 96.4% | SNB-19 CNS 116% | U251 CNS 97.1% | PC-3 prostate 77.4% | SK-MEL-5 melanoma 103% | UACC-62 melanoma 99.4% | LOX IMVI melanoma 90.7% | SK-MEL-28 melanoma 106%

Cc1nn(-c2ccccc2)c(Cl)c1/C=C(/NC(=O)c1ccccc1)c1nc2ccccc2[nH]1
inactive: DU-145 prostate 117% | K-562 leukemia 88.4% | MALME-3M melanoma 48.9% | MDA-MB-231 breast 85.5% | RXF 393 renal 119% | SF-268 CNS 104% | SF-295 CNS 92.9% | SF-539 CNS 110% | UACC-257 melanoma 90.1% | M14 melanoma 70% | HCT-15 colon 94.1% | HT29 colon 75.3% | SNB-75 CNS 96.9% | SNB-19 CNS 101% | U251 CNS 92.4% | PC-3 prostate 78% | SK-MEL-5 melanoma 107% | UACC-62 melanoma 75% | LOX IMVI melanoma 96.8% | SK-MEL-28 melanoma 83.6%

COc1cc(/C=C/C(=O)c2c(C)nc3ccccc3c2/C=C/c2ccc(C)cc2)cc(OC)c1OC
inactive: DU-145 prostate 14.7% | K-562 leukemia 12% | MALME-3M melanoma 39.5% | MDA-MB-231 breast 16.6% | SF-268 CNS 44.7% | SF-295 CNS 38.8% | SF-539 CNS 19.5% | UACC-257 melanoma 43.8% | M14 melanoma 23.9% | HT29 colon 14% | SNB-75 CNS 22.7% | SNB-19 CNS 40.1% | U251 CNS 20.9% | PC-3 prostate 25.8% | SK-MEL-5 melanoma 26% | UACC-62 melanoma 25.6% | SK-MEL-28 melanoma 20.3%
active: RXF 393 renal 3.96% | HCT-15 colon -19.4% | LOX IMVI melanoma -22.8%

Cc1ccc(NS(=O)(=O)c2ccc3c(c2)C(=O)CC(c2ccc(C(=O)C(C)C)cc2)N3)cc1C (stereo not given)
active: SK-MEL-5 melanoma -10.4%
inactive: DU-145 prostate 83.5% | K-562 leukemia 39.7% | MALME-3M melanoma 51.1% | MDA-MB-231 breast 78.5% | RXF 393 renal 75.3% | SF-268 CNS 68% | SF-295 CNS 37.7% | SF-539 CNS 71.5% | UACC-257 melanoma 43.1% | M14 melanoma 73% | HCT-15 colon 57% | HT29 colon 91.3% | SNB-75 CNS 55.7% | SNB-19 CNS 68.2% | U251 CNS 68% | PC-3 prostate 46% | UACC-62 melanoma 52.8% | LOX IMVI melanoma 55.6% | SK-MEL-28 melanoma 77%

Cn1c(-c2c(N)n(Cc3cccnc3)c3nc(C#N)c(C#N)nc23)nc2ccccc21
inactive: DU-145 prostate 95.7% | K-562 leukemia 51.1% | MALME-3M melanoma 53.5% | MDA-MB-231 breast 89.2% | RXF 393 renal 65.9% | SF-268 CNS 98.8% | SF-295 CNS 110% | SF-539 CNS 64.7% | UACC-257 melanoma 102% | M14 melanoma 91.1% | HCT-15 colon 94.5% | HT29 colon 92.1% | SNB-75 CNS 96.6% | SNB-19 CNS 103% | U251 CNS 94.3% | PC-3 prostate 66% | SK-MEL-5 melanoma 89.2% | UACC-62 melanoma 89.8% | LOX IMVI melanoma 97.4% | SK-MEL-28 melanoma 113%

COc1cccc2c1C(=O)c1c(O)c3c(c(O)c1C2=O)CC(O)(/C(C)=N/NC(=O)CCCCC(=O)N/N=C(\C)C1(O)Cc2c(O)c4c(c(O)c2C(OC2CC(N)C(O)C(C)O2)C1)C(=O)c1c(OC)cccc1C4=O)CC3OC1CC(N)C(O)C(C)O1 (stereo not given)
active: DU-145 prostate -47.4% [5 µM] | K-562 leukemia -51.8% [5 µM] | MALME-3M melanoma -66.9% [5 µM] | MDA-MB-231 breast -2.21% [5 µM] | RXF 393 renal -55.4% [5 µM] | SF-268 CNS -31.3% [5 µM] | SF-295 CNS -35.3% [5 µM] | SF-539 CNS -41.8% [5 µM] | UACC-257 melanoma -34.3% [5 µM] | M14 melanoma -57.1% [5 µM] | HT29 colon -68.9% [5 µM] | SNB-75 CNS -67.7% [5 µM] | SNB-19 CNS -8.14% [5 µM] | U251 CNS 2.32% [5 µM] | PC-3 prostate -40.4% [5 µM] | SK-MEL-5 melanoma -89% [5 µM] | UACC-62 melanoma -93% [5 µM] | LOX IMVI melanoma 1.34% [5 µM] | SK-MEL-28 melanoma -76.5% [5 µM]
inactive: HCT-15 colon 13.8% [5 µM]

N#C/C(=C\c1ccc(Br)cc1)n1nnc2cc(F)c(F)cc21
inactive: DU-145 prostate 15.6% | MALME-3M melanoma 65.7% | MDA-MB-231 breast 15% | SF-268 CNS 33.8% | SF-295 CNS 98.6% | UACC-257 melanoma 50.6% | M14 melanoma 18.1% | HCT-15 colon 11.1% | HT29 colon 13.2% | SNB-75 CNS 12.8% | SNB-19 CNS 50.5% | U251 CNS 30% | PC-3 prostate 31.2% | SK-MEL-5 melanoma 44.8% | UACC-62 melanoma 13.3% | SK-MEL-28 melanoma 42.8%
active: K-562 leukemia 9.36% | RXF 393 renal 2.12% | SF-539 CNS -2.33% | LOX IMVI melanoma -49.1%

O=C1/C(=C/c2ccccc2)CCc2nc3ccccc3c(/C=C/c3ccc(Cl)cc3)c21
inactive: DU-145 prostate 98.1% | K-562 leukemia 82% | MALME-3M melanoma 105% | MDA-MB-231 breast 86.6% | RXF 393 renal 96.3% | SF-268 CNS 87.5% | SF-295 CNS 96.3% | SF-539 CNS 99.3% | UACC-257 melanoma 82.8% | M14 melanoma 86.6% | HCT-15 colon 69.4% | HT29 colon 81.3% | SNB-75 CNS 76.5% | SNB-19 CNS 96.3% | U251 CNS 93.2% | PC-3 prostate 79.6% | SK-MEL-5 melanoma 89.8% | UACC-62 melanoma 73% | LOX IMVI melanoma 84.7% | SK-MEL-28 melanoma 91.8%

O=C1N=c2cc3c(cc2=C/C1=C/c1sc(=S)n(CCc2ccc(O)cc2)c1O)OCCO3
inactive: DU-145 prostate 80.6% | MALME-3M melanoma 36.7% | MDA-MB-231 breast 24.8% | RXF 393 renal 92.9% | SF-268 CNS 91.7% | SF-295 CNS 101% | SF-539 CNS 95.8% | UACC-257 melanoma 90.3% | M14 melanoma 27.8% | HT29 colon 21.2% | SNB-75 CNS 61.4% | SNB-19 CNS 22.9% | U251 CNS 17.8% | PC-3 prostate 41.4% | SK-MEL-5 melanoma 83.3% | UACC-62 melanoma 20.7% | SK-MEL-28 melanoma 38.7%
active: K-562 leukemia 6.11% | HCT-15 colon 9.98% | LOX IMVI melanoma 3.28%

Cc1cc(NCCCCNc2ccnc3cc(Cl)ccc23)nc(Nc2ccc(C(=O)N3CCCC3)cc2)n1
active: K-562 leukemia -24.6% | MALME-3M melanoma -70.4% | MDA-MB-231 breast -22.2% | SF-295 CNS 3.67% | SF-539 CNS -68.6% | UACC-257 melanoma -70.6% | M14 melanoma -73.9% | HCT-15 colon 7.18% | HT29 colon -2.28% | SNB-75 CNS -9.47% | U251 CNS -7.46% | SK-MEL-5 melanoma -100% | UACC-62 melanoma -33.6% | LOX IMVI melanoma -90.9% | SK-MEL-28 melanoma -72.8%
inactive: DU-145 prostate 48.3% | RXF 393 renal 32.4% | SF-268 CNS 15.7% | SNB-19 CNS 30.5% | PC-3 prostate 35.6%

COc1ccc(C2=NN(C(=O)c3cc(OC)c(OC)c(OC)c3)C(c3ccc(Cl)cc3)C2)cc1OC (stereo not given)
inactive: MALME-3M melanoma 63.1% | MDA-MB-231 breast 47.6% | RXF 393 renal 22.6% | SF-268 CNS 37.6% | UACC-257 melanoma 54.5% | HT29 colon 15.2% | SNB-75 CNS 21.9% | SNB-19 CNS 29.1% | U251 CNS 24% | PC-3 prostate 26.5% | UACC-62 melanoma 31.1% | LOX IMVI melanoma 31.3% | SK-MEL-28 melanoma 46.1%
active: DU-145 prostate 7.23% | K-562 leukemia 4.27% | SF-295 CNS -4.6% | SF-539 CNS -3.19% | M14 melanoma 6.09% | HCT-15 colon 9.3% | SK-MEL-5 melanoma 9.51%

COc1ccc(NC(=O)CSc2nnc(-c3cc(-c4ccc(S(N)(=O)=O)cc4)nc4ccccc34)n2-c2ccccc2)cc1
inactive: DU-145 prostate 96.6% | K-562 leukemia 66.4% | MALME-3M melanoma 77.5% | MDA-MB-231 breast 72.8% | RXF 393 renal 81.9% | SF-268 CNS 68.6% | SF-295 CNS 94.5% | SF-539 CNS 78.4% | UACC-257 melanoma 103% | M14 melanoma 86.1% | HCT-15 colon 89% | HT29 colon 86.4% | SNB-75 CNS 55.7% | SNB-19 CNS 82.5% | U251 CNS 85.5% | PC-3 prostate 65.9% | SK-MEL-5 melanoma 74.6% | UACC-62 melanoma 65.3% | LOX IMVI melanoma 90.3% | SK-MEL-28 melanoma 80.6%

O=C1/C(=C/c2ccc(Br)cc2)C=C(c2ccccc2)N1CCc1ccccc1
active: SF-295 CNS -25.6% | SNB-75 CNS -34.3% | SNB-19 CNS 6.97% | U251 CNS 6.97%
inactive: DU-145 prostate 54.1% | K-562 leukemia 75.5% | MALME-3M melanoma 50.5% | MDA-MB-231 breast 24.8% | RXF 393 renal 31.5% | SF-268 CNS 33.7% | SF-539 CNS 36% | UACC-257 melanoma 43.7% | M14 melanoma 49.9% | HCT-15 colon 69.7% | HT29 colon 32.5% | PC-3 prostate 22.1% | SK-MEL-5 melanoma 77.1% | UACC-62 melanoma 46.6% | LOX IMVI melanoma 42.2% | SK-MEL-28 melanoma 70.2%

CC1CC(C(C)(C)C)C(=O)C(C(C)(C)C)C1 (stereo not given)
inactive: DU-145 prostate 112% | K-562 leukemia 102% | MALME-3M melanoma 105% | MDA-MB-231 breast 109% | RXF 393 renal 112% | SF-268 CNS 103% | SF-295 CNS 105% | SF-539 CNS 101% | UACC-257 melanoma 102% | M14 melanoma 118% | HCT-15 colon 97.8% | HT29 colon 93.4% | SNB-75 CNS 105% | SNB-19 CNS 106% | U251 CNS 105% | PC-3 prostate 108% | SK-MEL-5 melanoma 105% | UACC-62 melanoma 100% | LOX IMVI melanoma 106% | SK-MEL-28 melanoma 116%
